Experimental data reported in PubChem BioAssay AID1159580 (chemical genetic matrix, 2015).
The campaign covered roughly 5,500 compounds. About 2,000 (36%) were called active. About 18% were inconclusive and are not listed. No stated cut-off is given here; in the data, active means normalized growth mostly below about 0.91 (no sharp cut-off); inconclusive means no clear call, values can overlap the other calls; inactive means mostly above about 0.92. Some of the results follow.

Assay: chemical genetic growth profiling, strain panel (AID 1159580);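 further: tested at 20 µM; growth read once vehicle control cultures reached saturation at 30 °C; 1 = growth at the plate median or of vehicle wells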
Conditions: growth OD
[1] = S. cerevisiae deletion strains, locus YAL013W, strain DEP1, stronger effect = lower value
[2] = S. cerevisiae deletion strains, locus YBR229C, strain ROT2, stronger effect = lower value
[3] = S. cerevisiae deletion strains, locus YDL101C, strain DUN1, stronger effect = lower value
[4] = S. cerevisiae deletion strains, locus YDR150W, strain NUM1, stronger effect = lower value
[5] = S. cerevisiae deletion strains, locus YEL061C, strain CIN8, stronger effect = lower value
[6] = S. cerevisiae deletion strains, locus YGR078C, strain PAC10, stronger effect = lower value
[7] = S. cerevisiae deletion strains, locus YHR030C, strain SLT2, stronger effect = lower value
[8] = S. cerevisiae deletion strains, locus YHR087W, strain rtc3, stronger effect = lower value
[9] = S. cerevisiae deletion strains, locus YJL187C, strain SWE1, stronger effect = lower value
[10] = S. cerevisiae deletion strains, locus YJR043C, strain POL32, stronger effect = lower value
[11] = S. cerevisiae deletion strains, locus YJR075W, strain HOC1, stronger effect = lower value
[12] = S. cerevisiae deletion strains, locus YLR039C, strain RIC1, stronger effect = lower value
[13] = S. cerevisiae deletion strains, locus YLR058C, strain SHM2 (second series), stronger effect = lower value
[14] = S. cerevisiae deletion strains, locus YLR085C, strain ARP6, stronger effect = lower value
[15] = S. cerevisiae deletion strains, locus YLR262C, strain YPT6, stronger effect = lower value
[16] = S. cerevisiae deletion strains, locus YML094W, strain GIM5, stronger effect = lower value
[17] = S. cerevisiae deletion strains, locus YMR219W, strain ESC1, stronger effect = lower value
[18] = S. cerevisiae deletion strains, locus YMR263W, strain SAP30, stronger effect = lower value
[19] = S. cerevisiae deletion strains, locus YNL153C, strain GIM3, stronger effect = lower value
[20] = S. cerevisiae deletion strains, locus YNL298W, strain CLA4 (second series), stronger effect = lower value
[21] = S. cerevisiae deletion strains, locus YNL322C, strain KRE1, stronger effect = lower value
[22] = S. cerevisiae deletion strains, locus YNR030W, strain Alg12, stronger effect = lower value
[23] = S. cerevisiae deletion strains, locus YPL055C, strain LGE1, stronger effect = lower value
[24] = S. cerevisiae deletion strains, locus YPL241C, strain CIN2, stronger effect = lower value
[25] = S. cerevisiae deletion strains, locus YPR135W, strain CTF4, stronger effect = lower value
[26] = S. cerevisiae deletion strains, locus YCL061C, strain MRC1, stronger effect = lower value
[27] = S. cerevisiae deletion strains, locus YNL128W, strain TEP1, stronger effect = lower value

Measured: normalized growth

CCOC(=O)c1cc(C)nc(Sc2ccccc2)c1C#N
active: [1] 0.931 | [2] 0.889 | [3] 0.897 | [6] 0.763 | [8] 0.787 | [9] 0.854 | [10] 0.91 | [11] 0.573 | S. cerevisiae deletion strains, locus YKL190W, strain CNB1, stronger effect = lower value 0.898 | [13] 0.858 | [17] 0.877 | [18] 0.907 | [19] 0.916 | [20] 0.785 | [21] 0.885 | [22] 0.746 | [24] 0.83
inactive: [4] 0.852 | [5] 0.917 | [7] 0.841 | [12] 0.895 | [14] 0.787 | [15] 0.86 | [16] 0.917 | S. cerevisiae deletion strains, locus YMR307W, strain GAS1, stronger effect = lower value 0.754 | [23] 0.844 | [25] 1.12

CCOC(=O)COc1nc(-c2cccs2)cc(C(F)(F)F)c1C#N
inactive: [1] 0.995 | [2] 0.97 | [26] 1 | [3] 0.963 | [4] 0.975 | [5] 0.975 | [6] 0.978 | S. cerevisiae deletion strains, locus YGR229C, strain SMI1, stronger effect = lower value 0.989 | [7] 0.827 | [8] 0.961 | [9] 0.966 | [10] 1.01 | [11] 0.979 | [12] 0.946 | [13] 0.972 | [14] 0.949 | [15] 0.991 | [16] 0.922 | [17] 0.988 | [18] 1.04 | [27] 0.982 | [19] 0.98 | [20] 0.932 | [21] 0.98 | [22] 0.967 | [23] 0.971 | [24] 1.08 | [25] 0.943 | S. cerevisiae strains, strain wild type, stronger effect = lower value 0.965

CCCc1cc(=O)c2ccc(O)cc2o1
inactive: [1] 0.975 | [2] 1 | [26] 0.976 | [3] 0.947 | S. cerevisiae deletion strains, locus YDL134C, strain PPH21, stronger effect = lower value 0.996 | [4] 0.967 | [5] 1 | [6] 0.969 | [7] 0.919 | [8] 1.03 | [10] 1 | [11] 1.01 | [12] 0.957 | [13] 0.986 | [14] 0.964 | [15] 1.01 | [16] 1.02 | [17] 0.998 | [18] 0.995 | [27] 0.97 | [19] 0.993 | [20] 0.971 | [21] 0.966 | [22] 0.985 | S. cerevisiae deletion strains, locus YOL006C, strain TOP1, stronger effect = lower value 0.933 | [23] 1.05 | [24] 0.988 | [25] 0.943

Cc1c(Cc2ccc(F)cc2)c(=O)oc2cc(O)ccc12
inactive: S. cerevisiae deletion strains, locus YAR019C, strain CDC15, stronger effect = lower value 0.973 | S. cerevisiae deletion strains, locus YBL105C, strain PKC1, stronger effect = lower value 0.986 | S. cerevisiae deletion strains, locus YBR135W, strain CKS1, stronger effect = lower value 0.98 | S. cerevisiae deletion strains, locus YBR136W, strain MEC1, stronger effect = lower value 0.963 | S. cerevisiae deletion strains, locus YBR160W, strain CDC28, stronger effect = lower value 0.981 | S. cerevisiae deletion strains, locus YDL017W, strain CDC7, stronger effect = lower value 0.983 | S. cerevisiae deletion strains, locus YDL028C, strain MPS1, stronger effect = lower value 0.976 | [3] 0.979 | S. cerevisiae deletion strains, locus YDL108W, strain KIN28, stronger effect = lower value 0.978 | S. cerevisiae deletion strains, locus YDL132W, strain cdc53, stronger effect = lower value 0.978 | S. cerevisiae deletion strains, locus YDL214C, strain PRR2, stronger effect = lower value 0.967 | S. cerevisiae deletion strains, locus YDR052C, strain DBF4, stronger effect = lower value 0.987 | S. cerevisiae deletion strains, locus YDR054C, strain cdc34, stronger effect = lower value 0.975 | S. cerevisiae deletion strains, locus YDR226W, strain ADK1, stronger effect = lower value 0.987 | S. cerevisiae deletion strains, locus YDR477W, strain SNF1, stronger effect = lower value 0.971 | S. cerevisiae deletion strains, locus YER123W, strain YCK3, stronger effect = lower value 0.99 | S. cerevisiae deletion strains, locus YER133W, strain GLC7, stronger effect = lower value 0.977 | S. cerevisiae deletion strains, locus YFL009W, strain cdc4, stronger effect = lower value 0.973 | S. cerevisiae deletion strains, locus YFL029C, strain CAK1, stronger effect = lower value 0.97 | S. cerevisiae deletion strains, locus YFR003C, strain YPI1, stronger effect = lower value 0.985 | S. cerevisiae deletion strains, locus YFR019W, strain FAB1, stronger effect = lower value 0.988 | S. cerevisiae deletion strains, locus YFR028C, strain CDC14, stronger effect = lower value 0.972 | S. cerevisiae deletion strains, locus YGR040W, strain KSS1, stronger effect = lower value 0.954 | S. cerevisiae deletion strains, locus YGR052W, strain FMP48, stronger effect = lower value 1.02 | S. cerevisiae deletion strains, locus YGR092W, strain DBF2, stronger effect = lower value 0.944 | S. cerevisiae deletion strains, locus YHR079C, strain IRE1, stronger effect = lower value 0.91 | S. cerevisiae deletion strains, locus YHR082C, strain KSP1, stronger effect = lower value 0.968 | S. cerevisiae deletion strains, locus YHR205W, strain SCH9, stronger effect = lower value 0.958 | S. cerevisiae deletion strains, locus YIL147C, strain SLN1, stronger effect = lower value 0.983 | S. cerevisiae deletion strains, locus YJL095W, strain BCK1, stronger effect = lower value 0.923 | S. cerevisiae deletion strains, locus YJL128C, strain PBS2, stronger effect = lower value 0.956 | S. cerevisiae deletion strains, locus YJL157C, strain FAR1, stronger effect = lower value 0.966 | S. cerevisiae deletion strains, locus YJR016C, strain ILV3, stronger effect = lower value 0.982 | S. cerevisiae deletion strains, locus YJR066W, strain TOR1 (second series), stronger effect = lower value 0.976 | S. cerevisiae deletion strains, locus YJR066W, strain TOR1, stronger effect = lower value 0.957 | S. cerevisiae deletion strains, locus YKL048C, strain ELM1, stronger effect = lower value 0.969 | S. cerevisiae deletion strains, locus YKL067W, strain YNK1, stronger effect = lower value 0.979 | S. cerevisiae deletion strains, locus YKL101W, strain HSL1, stronger effect = lower value 0.967 | S. cerevisiae deletion strains, locus YKL193C, strain SDS22, stronger effect = lower value 0.976 | S. cerevisiae deletion strains, locus YKL203C, strain TOR2, stronger effect = lower value 1.01 | S. cerevisiae deletion strains, locus YLR113W, strain HOG1, stronger effect = lower value 0.903 | S. cerevisiae deletion strains, locus YLR133W, strain CKI1, stronger effect = lower value 0.968 | S. cerevisiae deletion strains, locus YLR403W, strain SFP1, stronger effect = lower value 0.969 | S. cerevisiae deletion strains, locus YML070W, strain DAK1, stronger effect = lower value 0.999 | S. cerevisiae deletion strains, locus YMR001C, strain CDC5, stronger effect = lower value 0.978 | S. cerevisiae deletion strains, locus YMR205C, strain PFK2 (second series), stronger effect = lower value 0.974 | S. cerevisiae deletion strains, locus YMR277W, strain FCP1, stronger effect = lower value 0.974 | S. cerevisiae deletion strains, locus YNL006W, strain LST8, stronger effect = lower value 0.975 | S. cerevisiae deletion strains, locus YNL020C, strain ARK1, stronger effect = lower value 0.96 | S. cerevisiae deletion strains, locus YNL161W, strain CBK1, stronger effect = lower value 0.974 | S. cerevisiae deletion strains, locus YNL183C, strain NPR1, stronger effect = lower value 0.939 | S. cerevisiae deletion strains, locus YNL207W, strain RIO2, stronger effect = lower value 0.97 | S. cerevisiae deletion strains, locus YNL222W, strain SSU72, stronger effect = lower value 0.976 | S. cerevisiae deletion strains, locus YNL307C, strain MCK1 (second series), stronger effect = lower value 0.984 | S. cerevisiae deletion strains, locus YOL078W, strain AVO1, stronger effect = lower value 0.973 | S. cerevisiae deletion strains, locus YOL136C, strain PFK27, stronger effect = lower value 0.964 | S. cerevisiae deletion strains, locus YOR061W, strain CKA2, stronger effect = lower value 0.957 | S. cerevisiae deletion strains, locus YOR119C, strain RIO1, stronger effect = lower value 0.977 | S. cerevisiae deletion strains, locus YOR231W, strain MKK1, stronger effect = lower value 0.926 | S. cerevisiae deletion strains, locus YOR329C, strain SCD5, stronger effect = lower value 0.979 | S. cerevisiae deletion strains, locus YPL031C, strain PHO85, stronger effect = lower value 0.947 | S. cerevisiae deletion strains, locus YPL153C, strain RAD53, stronger effect = lower value 0.962 | S. cerevisiae deletion strains, locus YPL204W, strain HRR25, stronger effect = lower value 0.98 | S. cerevisiae deletion strains, locus YPL209C, strain IPL1, stronger effect = lower value 0.982 | S. cerevisiae deletion strains, locus YPL256C, strain CLN2, stronger effect = lower value 0.899 | S. cerevisiae deletion strains, locus YPR025C, strain CCL1, stronger effect = lower value 0.977 | S. cerevisiae deletion strains, locus YPR106W, strain ISR1, stronger effect = lower value 0.984 | S. cerevisiae deletion strains, locus YPR111W, strain DBF20, stronger effect = lower value 0.971 | S. cerevisiae deletion strains, strain NNK1, stronger effect = lower value 0.984 | S. cerevisiae deletion strains, strain TSCII, stronger effect = lower value 0.978
active: [7] 0.83
